Inconclusive results are not listed. A call without a number means that no potency is given here. Unmarked numbers belong to inactive results. Active and inactive are the calls of the source. Calls follow the shape of the dose curve; as a rule, active = well fitted curve in the direction sought with a large enough effect; inconclusive = small, poorly fitted or top-dose-only effect, or another doubt; inactive = no such curve, though single readings can be large; an effect the other way counts as inactive or inconclusive.
Tests used:
[1] = system: Zika virus NS2B-NS3 protease; assay: Primary screen GU AMC qHTS for Zika virus inhibitors (AID 1347154); also: nearly all actives have a fitted effect of over 70% in size; also: potency is read from the fitted curve at half-maximal effect
Outline: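 Fluorogenic AMC-substrate cleavage by noncovalent NS2B-NS3 protease complex (25 nM, pH 8.0 Tris buffer with Tween 20) followed for 15 minutes at room temperature (~20% conversion). Percent inhibition from ex340/em450 signal change, fitted by 4-parameter Hill equation.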

[2] = system: Zika virus NS2B-NS3 protease (linked construct); assay: Primary screen NINDS Rhodamine qHTS for Zika virus inhibitors (AID 1347160); also: nearly all actives have a fitted effect of over 55% in size
Outline: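 Each compound, titrated, sat 15 min with 25 nM linked protease before 1.5 microM Rhodamine110 substrate went in. Fluorescence gain over the next 15 min, in pH 8.0 Tris with Tween 20, gave Hill-fitted curves.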

[3] = qHTS to identify inhibitors of the type 1 interferon - major histocompatibility complex class I in skeletal muscle: primary screen against the NCATS Mechanism Interrogation Plate v5.0 (MIPE) Libary (AID 1347411); also: nearly all actives have a fitted effect of over 65% in size; also: potency is read from the fitted curve at half-maximal effect
Outline: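 Seed engineered human myoblasts (HLA-B HiBit) in medium without dexamethasone containing 4 ng/ml IFN-beta; after 1 hr add compound titrations (top 46 uM final). Incubate 24 hrs at 37 C, lyse 10 min with HiBiT reagent, read luminescence.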

[4] = qHTS to identify inhibitors of the type 1 interferon - major histocompatibility complex class I in skeletal muscle: primary screen against the NCATS Pharmaceutical Collection (AID 1347407);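 also: luminescence of HiBiT knocked into endogenous HLA-B as interferon-induced MHC class I level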
Outline: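 A qHTS format is used: 8-point, 1:5 compound series with 46 uM top final concentration, applied alongside 4 ng/ml IFN-beta to HLA-B*08:01-HiBiT knock-in myoblasts. Luminescence is measured after 24 h treatment.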

[5] = biological target: Protein phosphatase 1D (Homo sapiens) (UniProt O15297); assay: RapidFire Mass Spectrometry qHTS Assay for Modulators of WT P53-Induced Phosphatase 1 (WIP1) (AID 1347424);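 also: amount of dephosphorylated VEPPL-S-QETFS peptide product formed by WIP1; series mostly up to about 63 µM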
Protein phosphatase 1D (Homo sapiens), sequence (O15297 whole entry, looked up): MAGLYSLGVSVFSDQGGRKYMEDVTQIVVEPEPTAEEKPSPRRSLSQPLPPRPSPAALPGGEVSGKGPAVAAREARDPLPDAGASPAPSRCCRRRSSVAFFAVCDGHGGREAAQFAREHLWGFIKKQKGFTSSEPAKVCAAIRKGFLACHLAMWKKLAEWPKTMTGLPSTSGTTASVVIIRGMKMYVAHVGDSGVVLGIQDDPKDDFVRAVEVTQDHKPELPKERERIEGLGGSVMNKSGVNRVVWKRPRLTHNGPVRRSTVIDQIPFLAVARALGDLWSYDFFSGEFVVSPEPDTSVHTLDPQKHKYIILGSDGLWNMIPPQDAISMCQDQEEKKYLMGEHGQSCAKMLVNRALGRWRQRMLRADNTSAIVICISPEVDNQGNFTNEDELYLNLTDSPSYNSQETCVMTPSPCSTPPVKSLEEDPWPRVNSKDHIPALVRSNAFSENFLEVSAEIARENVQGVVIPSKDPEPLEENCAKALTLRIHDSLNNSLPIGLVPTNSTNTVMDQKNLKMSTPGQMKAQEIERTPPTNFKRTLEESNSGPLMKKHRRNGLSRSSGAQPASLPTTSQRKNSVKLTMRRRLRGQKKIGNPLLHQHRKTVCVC
Outline: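 RapidFire mass spectrometry measured dephosphorylated peptide after 5 min room-temperature reaction of 2 uM VEPPL-pS-QETFS with 10 nM WIP1 (50 mM Tris-HCl pH 7.5, 30 mM MgCl2, 0.1 mM EGTA, BSA), following 1 hr compound preincubation; 1 uM isotope-labelled product standard.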

[6] = biological target: Protein phosphatase 1D (Homo sapiens) (UniProt O15297); assay: Rhodamine-PBP qHTS Assay for Modulators of WT P53-Induced Phosphatase 1 (WIP1) (AID 1347425)
Outline: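 WIP1 (5 nM final) was preincubated with compound for 1 hour at room temperature. It then dephosphorylated 10 uM VEPPL-pS-QETFS peptide in Tris-HCl pH 7.5 with 30 mM MgCl2. Released Pi was detected by 10 uM Rh-PBP fluorescence (ex 525/em 598 nm) read at 1-min intervals for 11 min, as delta f1 - f0.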

[7] = Primary qHTS for inhibitors of La Crosse Virus (LACV) - induced cell death in SH-SY5Y cells (AID 1508616);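 also: top concentration of the series differs between compounds; higher means more rescue of cells from virus-induced death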
Outline: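 SH-SY5Y, 6000 cells/well; cpd via pin tool in DMSO; LACV 0.01 MOI; 6 d 37C 5% CO2; ATPLite, 5 min RT; luminescence normalized to ±virus DMSO controls.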

[8] = biological target: Calcium and integrin-binding protein 1 (Homo sapiens) (UniProt Q99828); assay: Confirmatory qHTS for Identification of Calcium Integrin Binding Protein 1 (CIB1) Competitor (AID 1508617); also: nearly all actives have a fitted effect of over 65% in size
Calcium and integrin-binding protein 1 (Homo sapiens), sequence (Q99828 whole entry, looked up): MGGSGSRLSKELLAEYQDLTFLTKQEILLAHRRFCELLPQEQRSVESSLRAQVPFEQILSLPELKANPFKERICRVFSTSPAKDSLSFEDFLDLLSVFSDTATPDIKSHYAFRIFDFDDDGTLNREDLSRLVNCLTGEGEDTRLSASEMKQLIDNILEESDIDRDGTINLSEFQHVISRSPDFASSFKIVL
Outline: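 FP competition: CIB1-GST (1 uM final) in 5 mM HEPES pH 7.4, 125 mM NaCl, 5 mM CaCl2, 0.01% Tween20 preincubated 15 min RT with compounds (up to 114 uM), then FITC-alphaIIb peptide (100 nM), 15 min RT; Ex 480/Em 540.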

CCN1C[C@H](C)n2c(c(O)c3c(=O)n(Cc4ccc(F)c(Cl)c4)nc(C(=O)NC)c32)C1=O
Potency [1]: inactive | Potency [2]: inactive

CCC[C@H](N[C@@H](C)C(=O)N1[C@@H]2CCCC[C@H]2C[C@H]1C(=O)O)C(=O)OCC
Potency [1]: inactive | Potency [3]: inactive

CCOC(=O)N1c2ccc(C(F)(F)F)cc2[C@@H](N(Cc2cc(C(F)(F)F)cc(C(F)(F)F)c2)C(=O)OC)C[C@H]1CC
Potency [1]: inactive | Potency [3]: inactive

CN(C)CCN(Cc1ccc(Cl)cc1)c1ccccn1
Potency [1]: inactive | outcome [4]: inactive | Potency [5]: inactive | outcome [6]: inactive | outcome [7]: inactive

CN1c2ccccc2C(=O)N2CCc3c([nH]c4ccccc34)C21 (centres undefined)
Potency [1]: inactive | Potency [2]: inactive

N#Cc1ccc(Oc2ccc3c(c2)COB3O)cc1
Potency [1]: inactive | Potency [2]: inactive | Potency [3]: inactive

COc1ccc2c(c1)c(C1=C(c3c[nH]c4ccccc34)C(=O)NC1=O)cn2CCCN(C)C
Potency [1]: inactive | Potency [3]: 20.8 µM (active)

CC(C)[C@H](O)C(=O)N[C@@H](C)C(=O)N[C@@H]1C(=O)N(C)CCc2ccccc21
Potency [1]: inactive | Potency [3]: inactive

CCCCC(C)(C)[C@H](O)C=C[C@H]1[C@H](O)CC(=O)[C@H]1CC=CCCCC(=O)O
Potency [1]: inactive | Potency [3]: inactive

Cc1cc2nc3c(=O)[nH]c(=O)nc-3n(CC(O)C(O)C(O)CO)c2cc1C (centres undefined)
Potency [1]: inactive | Potency [3]: inactive

CN(C)CCCNC(=O)c1ccc(-c2cc(O)c3ncccc3c2)cc1
Potency [1]: inactive | Potency [3]: inactive | Potency [8]: inactive

Nc1ncnc2c1ncn2[C@@H]1O[C@H](CO)[C@@H](O)[C@@H]1O
Potency [1]: inactive | Potency [3]: inactive

Cc1cccc(-c2[nH]c(C(C)(C)C)nc2-c2ccc3c(c2)OCO3)n1
Potency [1]: inactive | Potency [3]: inactive

OC1CCC(Nc2ncc3nc(Nc4c(F)cc(F)cc4F)n([C@@H]4CCOC4)c3n2)CC1 (some centres undefined)
Potency [1]: 24.1 µM (active) | Potency [3]: inactive

CC(C)(CO)[C@@H](O)C(=O)NCCC(=O)O
Potency [1]: inactive | Potency [3]: inactive

COc1cc(F)c(C(C)C)cc1-c1ccc(C(F)(F)F)cc1CN1C(=O)O[C@H](c2cc(C(F)(F)F)cc(C(F)(F)F)c2)[C@@H]1C
Potency [1]: inactive | Potency [3]: inactive

COc1cc2nccc(Oc3ccc(NC(=O)Nc4ccc(F)cc4F)c(F)c3)c2cc1OC
Potency [1]: inactive | Potency [3]: 10.4 µM (active)

Source: PubChem BioAssay (NCATS)
